KLF5 inhibitor = kruppel-like factor 5 inhibition. DLD-1 KLF5 promoter-luciferase reporter, luminescence. inhibition, % at 5 µM. actives 0.23% (n = 290,000). AID 1700;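 active = inhibition above a per-plate limit of that plate's mean compound inhibition plus 3 SD, cut at about 60% in these data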;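 also: 0% = DMSO wells and 100% = LY294002 at 200 µM; higher means less KLF5 promoter-driven luciferase light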
BaF3 tox = reduces parental Ba/F3 cell viability, JAK2V617F counter-screen; CellTiter-Glo ATP luminescence; inhibition, % at 5.6 µM; actives 1.1% (n = 220,000); AID 1486;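 active = inhibition above a per-campaign cutoff, the mean inhibition of all tested compounds plus 3 SD, cut at about 27% in these data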;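 also: 0% = DMSO wells and 100% = JAK Inhibitor I control wells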
GPR7 antag = human neuropeptides B/W receptor 1 antagonism; P48145; GPR7-expressing cells, fluorescence antagonist assay; inhibition, % at 4.4 µM; actives 1.1% (n = 290,000); in the data active = inhibition above about 16%, passing the limit was not always enough;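 also: cells stimulated with the agonist NPW; 0% = agonist with vehicle and 100% = vehicle without agonist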
Target sequence (P48145 whole entry, looked up): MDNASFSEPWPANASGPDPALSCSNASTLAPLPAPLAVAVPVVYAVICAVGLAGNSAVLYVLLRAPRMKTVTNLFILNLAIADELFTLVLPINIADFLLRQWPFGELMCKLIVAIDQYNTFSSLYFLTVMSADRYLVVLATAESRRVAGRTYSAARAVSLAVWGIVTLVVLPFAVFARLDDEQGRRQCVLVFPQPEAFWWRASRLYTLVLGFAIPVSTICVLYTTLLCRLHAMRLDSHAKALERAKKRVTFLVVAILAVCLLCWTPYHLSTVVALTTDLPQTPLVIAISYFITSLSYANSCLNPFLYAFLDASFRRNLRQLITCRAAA
IEC-6 tox-1 = kills IEC-6 intestinal cells in KLF5 counter-screen; actives 0.78% (n = 290,000); inhibition, % at 5 µM; IEC-6 cytotoxicity, luminescence viability;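 also: 0% = plate median of test compound wells and 100% = cytotoxic reference compound wells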
DNA FID counter = displaces DNA intercalator in HCV helicase counter-screen. DNA fluorescent intercalator displacement, fluorescence. inhibition, % at 7.9 µM. actives 0.17% (n = 290,000). AID 1845; in the data active = inhibition above about 37%;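 also: 0% = vehicle and 100% = reference compound; higher means more ethidium bromide displaced from hairpin DNA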
Ba/F3 V617F tox = reduce viability of Ba/F3 cells dependent on JAK2V617F; inhibition, % at 5.6 µM; actives 1.1% (n = 220,000); Ba/F3 EpoR-JAK2V617F viability, ATP luminescence;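 active = inhibition above the campaign mean plus 3 SD over all tested compounds, cut at about 24% in these data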;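 also: cytokine-independent growth of Ba/F3 cells driven by EpoR plus mutant JAK2; 0% = DMSO-treated cells and 100% = JAK inhibitor I control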
BaF3 parental 2 = parental Ba/F3 viability inhibition for JAK2V617F counter-screen | CellTiter-Glo luminescence; cells kept alive by added IL-3 | inhibition, % at 5.6 µM | actives 31% (n = 580) | shares compounds with Ba/F3 V617F tox;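 active = cell growth inhibition above the hit limit set in the earlier mutant JAK2 cell screen, cut at about 27% in these data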;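 also: plate controls were DMSO-treated cells for no effect and JAK Inhibitor I control wells for full effect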
JAK2V617F conf = confirmation: loss of viability in JAK2V617F-dependent Ba/F3 cells; inhibition, % at 5.6 µM; actives 66% (n = 580); AID 1521; Ba/F3 EpoR-JAK2V617F viability, CellTiter-Glo luminescence; shares compounds with Ba/F3 V617F tox;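 active = mean inhibition above the hit cutoff derived in the earlier primary screen, cut at about 25% in these data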;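 also: 0% = DMSO-treated cells and 100% = JAK inhibitor I control wells; higher means lower luminescence from reduced cell ATP and viability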
KLF5 confirm = KLF5 inhibition, confirmation assay. shares compounds with KLF5 inhibitor. DLD-1 KLF5 promoter firefly luciferase reporter, luminescence. inhibition, % at 4 µM. actives 79% (n = 610). AID 1834;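 active = inhibition above a set limit taken from the earlier primary screen, cut at about 63% in these data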;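 also: 0% = DMSO wells and 100% = LY294002 at 200 µM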
IEC-6 tox-2 = rat IEC-6 cytotoxicity, KLF5 inhibitor counter-screen. shares compounds with KLF5 inhibitor. IEC-6 rat intestinal cells, viability luminescence. inhibition, % at 4 µM. actives 56% (n = 610). AID 1905; in the data active = inhibition above about 23%;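 also: cells exposed to compounds for 48 hours before viability read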
IEC-6 cytotox cf = IEC-6 cytotoxicity, confirmation assay. shares compounds with IEC-6 tox-1. inhibition, % at 5 µM. actives 63% (n = 1,900). IEC-6 rat intestinal epithelial viability, luminescence;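 also: 0% = vehicle and 100% = reference cytotoxic drug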
GPR7 antag conf = confirmation of human GPR7 antagonists | inhibition, % at 4.4 µM | AID 1952 | actives 52% (n = 2,400) | shares compounds with GPR7 antag | GPR7-expressing cells, calcium fluorescence antagonist mode; in the data active = inhibition above about 24%;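 also: stimulated with the GPR7 agonist NPW; 0% = agonist plus vehicle and 100% = vehicle alone without agonist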
MCHR1 antag = counter-screen for GPR7 antagonists: antagonists of human MCHR1. inhibition, % at 4.4 µM. MCHR1-expressing cells, fluorescence antagonist assay. AID 2148. shares compounds with GPR7 antag. actives 62% (n = 2,400);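 also: 0% = vehicle with agonist and 100% = vehicle without agonist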
Numbers without * were called inactive; x = no result shown; ! = not active in a repeat. Shown are actives, neighbours in structure and some others; about 2.6% of the full set was active somewhere. Rule as the data show it, unless noted: active = inhibition above about 22%; inactive = the rest.

SMILES	KLF5 inhibitor	BaF3 tox	GPR7 antag	IEC-6 tox-1	DNA FID counter	Ba/F3 V617F tox	IEC-6 cytotox cf	others
O=c1c2ccccc2nc(CNc2ccccc2)n1-c1ccccc1	-18	0	-12	1	-1	0	x
CN1CC=C(/C=C/c2ccc(-c3ccccc3)cc2)CC1	-75	x	51*	-4	30	x	x	GPR7 antag conf=63*;MCHR1 antag=51*
CC(=O)Nc1nnc(CCN(CCc2nnc(NC(C)=O)s2)[N+](=O)[O-])s1	9	2	32*	6	3	-3	x	GPR7 antag conf=-8;MCHR1 antag=-5
Cc1onc(-c2c(Cl)cccc2Cl)c1C(=O)Nc1ccc2c(C(F)(F)F)cc(=O)oc2c1	-7	-1	-13	1	-2	-2	x
CCN(CC)C(=O)c1ccc(NC(=O)COc2ccccc2F)cc1	-6	-3	-4	8	-14	3	x
C#CCOc1cc(C2C3=C(COC3=O)Nc3cc4c(cc32)OCO4)ccc1OC (stereo not drawn)	52	25	3	78*	-6	5	57*
COc1cc(/C=C/[N+](=O)[O-])ccc1OC(=O)c1cccnc1	-32	x	-4	3	-4	x	x
CC1CCC/C=C/C2CC(O)CC2C(O)/C=C/C(=O)O1 (stereo not drawn)	94*	0	-13	101*	-7	62*	100*	BaF3 parental 2=103*;JAK2V617F conf=67*;KLF5 confirm=110*;IEC-6 tox-2=102*
c1cncc(C2CCCCN2)c1 (stereo not drawn)	6	1	-12	2	0	-2	x
O=P(O)(O)Cc1c(Cl)cccc1Cl	-34	4	7	1	0	-5	x
CCOc1cc2c(cc1OCC)-n1cccc1C(c1ccccc1OC)NC2 (stereo not drawn)	15	x	2	10	18	x	x
C[C@H]1CCC[C@@H](O)CCC/C=C/c2cc(O)cc(O)c2C(=O)O1	-2	4	-10	4	-2	3	x
COc1cc2c(c(OC)c1OC)-c1ccc(O)c(=O)cc1C(NC(C)=O)CC2 (stereo not drawn)	73*	x	13	94*	-12	x	83*	KLF5 confirm=89*;IEC-6 tox-2=91*
C=CCn1c(O)c(C(C)=Nc2ccc(C(=O)O)cc2)c(=O)[nH]c1=O	-13	-1	-7	-9	-1	-1	x
CN(C(=O)Oc1ccc(Cl)c2cccnc12)c1ccccc1	-15	6	-10	-7	-20	1	x
CC(=O)O[C@@]12CO[C@@H]1C[C@H](O)[C@@]1(C)C(=O)[C@H](O)C3=C(C)[C@@H](OC(=O)[C@H](O)[C@@H](NC(=O)c4ccccc4)c4ccccc4)C[C@@](O)([C@@H](OC(=O)c4ccccc4)C12)C3(C)C (stereo partly drawn)	53	x	2	92*	-46	x	71*
Cc1nc2c(=O)n(C)c(=O)nc-2n(C)n1	105*	101*	-15	102*	-1	99*	96*	KLF5 confirm=115*;IEC-6 tox-2=96*
CN(C(=O)Oc1cccc2cccnc12)c1ccccc1	-27	3	-3	-2	-8	-3	x
O=P(NC(c1ccccc1)c1ccccc1)(Oc1ccccc1)Oc1ccccc1	-25	0	26*	-4	-5	0	x	GPR7 antag conf=32*;MCHR1 antag=47*
COc1ccc(C2NCc3ccc4c(c3-n3cccc32)OCO4)cc1O (stereo not drawn)	55	73*	50*	74*	12	75*	x	GPR7 antag conf=53*;MCHR1 antag=37*
CC12CN3CCN(CC(C3)C1O)C2 (stereo not drawn)	-29	2	-7	0	1	-2	x
C[C@H]1CCC/C=C/C2C[C@H](O)CC2[C@H](O)/C=C/C(=O)O1 (stereo partly drawn)	101*	6	-3	99*	-9	38*	102*	BaF3 parental 2=107*;JAK2V617F conf=78*;KLF5 confirm=110*;IEC-6 tox-2=102*
CN1/C(=C\C=C\C2=[N+](C)c3ccc4ccccc4c3C2(C)C)C(C)(C)c2ccccc21	71*	95*	87*	74*	-397	99*	80*	KLF5 confirm=116*;IEC-6 tox-2=77*;GPR7 antag conf=102*;MCHR1 antag=104*
O=C(NC(C(Cl)Cl)N1CCOCC1)c1ccccc1 (stereo not drawn)	-4	5	-11	1	-2	-2	x
c1ccc2c(c1)Sc1ccccc1N2CC1CN2CCC1CC2 (stereo not drawn)	-30	2	30*	-3	18	2	x	GPR7 antag conf=47*;MCHR1 antag=41*
SMILES	KLF5 inhibitor	BaF3 tox	GPR7 antag	IEC-6 tox-1	DNA FID counter	Ba/F3 V617F tox	IEC-6 cytotox cf	others
O=C(Nc1ccc(OC(=O)N2CCCCC2)cc1)N1CCOCC1	68*	-2	12	-5	-14	-1	x	KLF5 confirm=4;IEC-6 tox-2=-7
Nc1ccccc1-[n+]1c(-c2ccccc2)cc(-c2ccccc2)cc1-c1ccccc1	7	52*	84*	11	21	49*	x	GPR7 antag conf=76*;MCHR1 antag=66*
O=C(Nc1cccc(C(F)(F)F)c1)OC1CN2CCC1CC2 (stereo not drawn)	6	x	5	5	8	x	x
CC(C)(C)c1ccc(CSc2cnn(C(C)(C)C)c(=O)c2Cl)cc1	44	x	4	30*	-23	x	17
O=C(COc1ccc(Cl)cc1)N1CCN(Cc2ccc([N+](=O)[O-])cc2)CC1	-4	8	30*	4	-10	7	x	GPR7 antag conf=28*;MCHR1 antag=46*
O=C1C(=O)c2ccccc2-c2ccccc21	106*	102*	5	103*	11	100*	x	KLF5 confirm=114*;IEC-6 tox-2=101*
CCCCCCC(=O)N/N=C/c1c(O)n(CCCC)c(=S)[nH]c1=O	-8	1	-18	-6	-24	-3	x
CN1C(=O)CN=C(c2ccccc2)c2cc(Cl)ccc21	-22	-4	-13	x	-16	-8	x
